# According to PubChem BioAssay AID652053 (Broad Institute, 2013):
# Screen size: about 1,300 compounds; about 930 (72%) were called active.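 How the source made its calls: active means fitted curve reaches 40% activation signal increase at or below the top valid tested concentration in every replicate test; inconclusive means replicate tests disagree in their calls; inactive means all replicate tests inactive, including effects opposite the expected signal rise.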 So high a share suggests a set chosen from earlier hits. These entries were drawn from the full list. Results with a measured potency or affinity are listed apart.
# Assay: suppression of miR-122 activity, Renilla luciferase sensor – cell-based, Huh7 psiCHECK-miR122, cherry-pick, dose response (AID 652053)
# Details: Huh7 psiCHECK-miR122 Renilla luciferase reporter, 48 h; series mostly up to 35 µM; activation (miR-122 inhibition): at the top concentration
row,SMILES,activation (miR-122 inhibition)
1,Cc1cccc(OCCCC(=O)Nc2ccc(Cl)c(S(=O)(=O)N3CCOCC3)c2)c1,26.7% (inactive)
2,COC(=O)c1cc(Br)ccc1NC(=O)Nc1ccccc1,-7.49% (inactive)
3,COc1ccc2c(c1)C(C)=CC(C)(C)N2S(=O)(=O)c1ccc(Br)cc1,20.6% (inactive)
4,CC(C)NC(=O)N(C)C[C@@H]1Oc2ccc(N(C)C)cc2CC(=O)N([C@H](C)CO)C[C@@H]1C,-7.22% (inactive)
5,C[C@H](CO)N1C[C@H](C)[C@H](CN(C)CC2CC2)Oc2ccc(N(C)C)cc2CC1=O,-3.7% (inactive)
6,C[C@H](CO)N1C[C@H](C)[C@H](CN(C)S(=O)(=O)c2ccc(Cl)cc2)Oc2ccc(N(C)C)cc2CC1=O,-4.37% (inactive)
7,C[C@H](CO)N1C[C@H](C)[C@H](CN(C)S(C)(=O)=O)Oc2ccc(N(C)C)cc2CC1=O,10.5% (inactive)
8,CCCOC(=O)c1[nH]c2c(c1C)C(=O)CC(c1cccs1)C2 (stereo not given),27.8% (inactive)
9,Clc1ccc(CNc2nc(N3CCOCC3)nc(N3CCOCC3)n2)cc1,-7.36% (inactive)
10,CCn1c(SCC(=O)Nc2ccc(N3CCOCC3)cc2)nnc1-c1ccc(OC)cc1,-11.1% (inactive)
11,CC(C)N1C(=O)CC(Nc2ccc(N3CCOCC3)cc2)C1=O (stereo not given),14.4% (inactive)
12,COCCNC(=O)C[C@@H]1CC[C@H]2[C@@H](COc3ccc(NC(C)=O)cc3C(=O)N2C)O1,9.45% (inactive)
13,COCC(=O)Nc1ccc2c(c1)C(=O)N(C)[C@H]1CC[C@@H](CC(=O)O)O[C@H]1CO2,-2.08% (inactive)
14,CC(C)C(=O)Nc1ccc2c(c1)C(=O)N(C)[C@H]1CC[C@@H](CC(=O)NCC3CC3)O[C@@H]1CO2,1.56% [at 30 µM] (inactive)
15,COc1ccccc1CNC(=O)C[C@@H]1CC[C@H]2[C@H](COc3ccc(NC(=O)Nc4ccc(F)c(F)c4)cc3C(=O)N2C)O1,-26.4% (inactive)
16,COc1ccccc1CNC(=O)C[C@H]1CC[C@H]2[C@H](COc3ccc(NC(=O)Nc4ccc(F)c(F)c4)cc3C(=O)N2C)O1,-21.2% (inactive)
17,COc1ccccc1CNC(=O)C[C@@H]1CC[C@H]2[C@@H](COc3ccc(NC(=O)Nc4ccc(F)c(F)c4)cc3C(=O)N2C)O1,-26.3% (inactive)
18,CCCNC(=O)C[C@@H]1CC[C@@H]2[C@H](COc3ccc(NC(=O)Nc4c(C)noc4C)cc3C(=O)N2C)O1,-2.46% (inactive)
19,Cc1nc(Nc2nc(CSc3nc4ccccc4[nH]3)cc(=O)[nH]2)nc2ccccc12,19.8% (inactive)
20,Cc1ccc2c(C)nc(Nc3nc(CSc4nc5ccccc5[nH]4)cc(=O)[nH]3)nc2c1,0.806% (inactive)
21,NC(=O)c1ccc(-n2nnnc2SCC(=O)c2ccc(O)c(O)c2)cc1,1.97% (inactive)
22,Cc1ccc(-n2nnnc2SCC(=O)N2c3ccccc3NC(=O)C2(C)C)cc1,-3.77% (inactive)
23,O=C(C[C@H]1CC[C@@H]2[C@H](COC[C@H](O)CN2C(=O)C2CCCC2)O1)NCc1ccncc1,-9.04% (inactive)
24,N#Cc1cnn2c1nc(N1CCCCC1)c1ccccc12,-9.38% (inactive)
25,CCCCn1c(SCC(=O)Nc2nnc(CC)s2)nc2c1c(=O)n(C)c(=O)n2C,-3.31% (inactive)
26,CC(C)Cc1nnc(NC(=O)Cc2ccccc2[N+](=O)[O-])s1,13.4% (inactive)
27,COc1ccccc1C(=O)Nc1ccc2c(c1)C(=O)N(C)[C@@H]1CC[C@@H](CC(=O)NCc3ccc(Cl)c(Cl)c3)O[C@@H]1CO2,-8.54% (inactive)
28,COc1ccccc1CNC(=O)C[C@@H]1CC[C@@H]2[C@H](COc3ccc(NC(=O)Nc4ccc(F)c(F)c4)cc3C(=O)N2C)O1,-27.8% (inactive)

row,SMILES,activation (miR-122 inhibition)
1,COc1ccccc1C(=O)Nc1ccc2c(c1)C(=O)N(C)[C@@H]1CC[C@@H](CC(=O)NCc3ccc(Cl)c(Cl)c3)O[C@H]1CO2,-25% (inactive)
2,COc1ccccc1C(=O)Nc1ccc2c(c1)C(=O)N(C)[C@@H]1CC[C@H](CC(=O)NCc3ccc(Cl)c(Cl)c3)O[C@H]1CO2,-5.9% (inactive)
3,COc1ccccc1CNC(=O)C[C@@H]1CC[C@@H]2[C@@H](COc3ccc(NC(=O)Nc4ccc(F)c(F)c4)cc3C(=O)N2C)O1,-28.1% (inactive)
4,COc1ccccc1C(=O)Nc1ccc2c(c1)C(=O)N(C)[C@@H]1CC[C@H](CC(=O)NCc3ccc(Cl)c(Cl)c3)O[C@@H]1CO2,-24.2% (inactive)
5,O=C(c1ccccc1F)N1C[C@H]2[C@@H](c3ccccc31)[C@@H](CO)N2Cc1ccc2c(c1)OCO2,6.54% (inactive)
6,CCOc1ccc(Cl)cc1S(=O)(=O)n1cnc2cc(C)c(C)cc21,29.3% (inactive)
7,Cc1ccc(-n2nnc(-c3nccs3)n2)cc1,16.2% (inactive)
8,CCOc1ccc(CSC2=NCCN2)cc1Cl,20.8% (inactive)
9,CCCNC(=O)C[C@@H]1CC[C@H]2[C@H](COc3ccc(NC(=O)Cc4cccs4)cc3C(=O)N2C)O1,-2.59% (inactive)
10,CCc1cccc(CC)c1NC(=O)COC(=O)C1(c2ccc(Cl)cc2)CCCC1,-10.1% (inactive)
11,COc1ccc(OC)c(S(=O)(=O)N2CCNCC2)c1,-9.55% (inactive)
12,Cn1nc(CC(=O)N2CCN(c3ccccc3)CC2)c2ccccc2c1=O,-11% (inactive)
13,COc1cccc(C(=O)N2C[C@@H]3[C@H](c4ccccc42)[C@H](CO)N3C(=O)c2ccc(F)cc2)c1,22.7% (inactive)
14,COc1cccc(C(=O)N2C[C@@H]3[C@H](c4ccccc42)[C@@H](CO)N3C(=O)c2ccc(F)cc2)c1,-8.38% (inactive)
15,CC(C)NC(=S)N1CCn2c(nc3ccccc32)C1,8.37% (inactive)
16,CC(C)CC(=O)NCCCN1CCN(CCCNC(=O)CC(C)C)CC1,-6.68% (inactive)
17,CCOC(=O)c1ccc(-n2ccnc2)c(NC(=O)c2cccc(Br)c2)c1,8.02% (inactive)
18,Cn1cnc(S(=O)(=O)N2C[C@@H](O)COC[C@H]3O[C@@H](CC(=O)NC4CCCC4)CC[C@@H]32)c1,0.434% (inactive)
19,CCOC(=O)CN1C(=O)C(C)(C)Oc2ccc(C(=O)Nc3ccccc3)cc21,-9.1% (inactive)
20,CC(=O)N1[C@H](CNC(=O)C2CC2)[C@@H](c2ccc(-c3ccccc3)cc2)[C@@H]1CO,-2.22% (inactive)
21,Cc1cc(C)c2nc(Nc3nc(CSc4nc5ccccc5[nH]4)cc(=O)[nH]3)nc(C)c2c1,101% (inactive)
22,O=C(C1CCN(Cc2ccc(F)cc2)CC1)N1CCN(C/C=C/c2ccccc2)CC1,-10.2% (inactive)
23,CC(=O)N1CCc2cc(S(=O)(=O)NCCCN3CCN(Cc4ccccc4)CC3)ccc21,6.61% (inactive)
24,COc1ccc(-c2cc(NC(C)=O)c3ncc(-c4cc(OC)c(OC)c(OC)c4)n3c2)cn1,38.9% (inactive)
25,N#C/C(=N\Nc1ccc(S(=O)(=O)N2CCCCC2)cc1)C(N)=S,0.783% (inactive)
26,COc1cc(S(=O)(=O)N2CCOCC2)ccc1NC(=O)CSc1n[nH]c(=O)[nH]c1=O,7.53% (inactive)
27,Cc1ccc(NC(=O)c2ccc(S(=O)(=O)N3CCOCC3)cc2)nc1,12.6% (inactive)
